According to the supplement of paper PMC11417369:
± gives the standard deviation of the averaged measurements. Whole data set: some 25,000 sequences, median “ln(normalized median fluorescence intensity)” near 8.6, cut for the highest 2% near 10. The list comes from a sample in which the highest values are over-represented; it also holds similar and randomly drawn sequences.

System: PfAP2-EXP AP2 domain (GST-tagged)
Test: gcPBM binding intensity (ln(normalized median fluorescence intensity)); higher = stronger DNA binding
In short: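 GST-tagged P. falciparum DNA-binding domains produced in E. coli were incubated for 1 h on an Agilent 4 × 180k array of primer-extended double-stranded 36-bp intergenic genomic probes with negative controls. Binding intensity is the highest Masliner-normalised natural-log median intensity across replicate spots of either probe orientation, with bound protein detected by Alexa488 anti-GST antibody at 488 nm.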

| Sequence | gcPBM binding intensity (ln) |
| --- | --- |
| AAGAATATAATCTTCACACATATATATATATATATA [CACACA_site5927] | 10.2 ± 0.33 |
| TATTTTTTCTTAAACACACACATATATATATATAAT [CACACA_site5567] | 8.56 ± 0.39 |
| ATTATTTATATTATGGTGCATAATTTTGGGTTTCTT | 8.86 ± 0.26 |
| AAGAAAAGCAAACAAGTGCATAATAACAAAAAAAAT [GTGCAC_site9725] | 9.13 ± 0.46 |
| CATATACACGAACACACACACATATATATATATATA [CACACA_site4437] | 10.3 ± 0.39 |
| TATATATATACTTAATGTACATATATATATATATAT [XGTACX_site3102] | 10.3 ± 0.2 |
| AACACAAGAACAGAACGTACACACACATATATATAT [XGTACX_site7347] | 9.76 ± 0.16 |
| GTATATATATATTTATGTACTTACCTACATAATTAT [XGTACX_site4435] | 8.84 ± 0.24 |
| TATTCGTGCAATAATAGTACACTTATAAATTATTCA [XGTACX_site8993] | 8.595 ± 0.064 |
| TAATATTTTTTGTGTACACATATATATATATATATA [CACACA_site5504] | 10.2 ± 0.53 |
| AAAAAAAAAAAAAATACACACACATATATATATATA [CACACA_site8698] | 10.1 ± 0.26 |
| CAATTATTGTAATGCATGCACTGAATATAAAAAGAA | 10.3 ± 0.23 |
| TTTATATCTTATTATAGGAAAATGAATATTTTCTCT [TGCATGCA_negctrl_site478] | 8.19 ± 0.36 |
| CATTATTATTTTATAACACACACATATATATTATAT [CACACA_site8405] | 8.48 ± 0.34 |
| TGAAGAATATTTTTCACACATATATATATATATATA [CACACA_site6080] | 10.2 ± 0.38 |
| CATACACCCATACATACACACATACATATATATATA [CACACA_site8591] | 9.895 ± 0.064 |
| CTGTGTTTTGGTTGTACACACGCTACATTCTATATT [CACACA_site2698] | 9.16 ± 0.28 |
| TGCATTTTCCTATTTGCATGCAATTAAAATATAGAA [TGCATGCA_site862] | 10.2 ± 0.24 |
| TTTTAAATAATTCGTAATTATAATTATGGAAAAAAG [CACACA_negctrl_site152] | 8.43 ± 0.48 |
| AAATAAAATACAATATGATAAAATGTTATCATATAT [CACACA_negctrl_site538] | 8.35 ± 0.38 |
| TGGAAAATTATTAACACACACATATAAATATATATA [CACACA_site46] | 8.4 ± 0.45 |
| TCCTTGCATTTTAAAACACACAAAAATTAATTGTTA [CACACA_site7152] | 8.55 ± 0.32 |

| Sequence | gcPBM binding intensity (ln) |
| --- | --- |
| TTTATATTTATATATACACACATATACATCCTATTT [CACACA_site3079] | 8.54 ± 0.31 |
| GCTATAAATATAATCACACATAAATATATAATATAT [CACACA_site5144] | 8.23 ± 0.29 |
| TAATATAATATATAGGTGCAATATTAACAAAAATTT | 8.63 ± 0.085 |
| ATATATATATATATATGTACATATGTCAACTGTCTA [XGTACX_site8636] | 10.3 |
| TAATATCATTTATGTAGTACTATAACAAGAACTATA [XGTACX_site3618] | 8.33 ± 0.35 |
| TATATATTATATATATGTACATATTGTTGTGTATAT [XGTACX_site767] | 8.63 ± 0.29 |
| AAATTAAATGTAAGCACACATAAATTATACGCATAT [CACACA_site3335] | 8.6 ± 0.38 |
| TTGTTAATGGTACGAACACACATATAAAGATGCATA [CACACA_site2044] | 8.64 ± 0.54 |
| AAAAAAAAAAAAAAATATAAATATATATATATATAT [GTGCAC_negctrl_site28] | 10 ± 0.28 |
| ATAATATAAATACAAACACACAATTGCGTCCACATT [CACACA_site5039] | 8.82 ± 0.38 |
| TTATACAACAAGAAAATTATAAAATGTAACATATAT [GTGCAC_negctrl_site406] | 8.53 ± 0.42 |
| TTTCTTATTTTGGATTGTACGTATATTTTTCATTTT [XGTACX_site224] | 8.93 ± 0.38 |
| ATGGACAAGTTAAACGCACACAAATATATACAGACA [CACACA_site1652] | 9.15 ± 0.73 |
| TAATAAAAAAAGTGCACACACATAATATATATATAT [CACACA_site3340] | 9.74 ± 0.28 |
| CACCCACACCAACACACACACATATATAATATATAT [CACACA_site595] | 8.81 ± 0.39 |
| AAAAAAAAAAAAAATATATATATATATATATATATA [CACACA_negctrl_site540] | 10.2 ± 0.2 |
| AAGTTTTTTTTTAACACACACATAATAAAATAAATA [CACACA_site446] | 8.46 ± 0.31 |
| TATTTAAAATATTAAATTTGTAAAGTTCGAGGGAAG [GTGCAC_negctrl_site337] | 8.52 ± 0.48 |
| ATTTTTTTTGTAAAAGTGCATATATATATATATATA | 10.4 ± 0.35 |
| TAAAGAGTTACCATTTGTACTTACGCACACATAAAA [XGTACX_site3145] | 8.45 ± 0.37 |
| TGATATATATATATATATATAACACACGCAAAAAAA [TGCATGCA_negctrl_site240] | 8.73 ± 0.51 |
| TTTTTTTTTTTTTTTTTTTTTTTTTTTTTTTGGGGG [CACACA_negctrl_site1570] | 9.13 ± 0.49 |
